SNCA viab count = GF-AFC viability counterscreen for inhibitors of alpha-synuclein gene (SNCA) expression. HEK-293-SNCA-luc viability, GF-AFC fluorescence, 24 h. Potency, µM (highest dose often 57.1 µM), without a hit: at the top dose activity change, negative = cytotoxicity, most hits filed as cytotoxic. 0.12% of 150,000 active. AID 1671193, 2021;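 note: potency is the fitted concentration of half-maximal effect; 0% = DMSO-treated cells and -100% = medium-only wells without cells; nearly all actives have a fitted effect of over 30% in size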
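Cytotoxicity counterscreen: after 24 h compound treatment of genome-edited SNCA-luciferase HEK-293 cells, live-cell protease substrate GF-AFC read by fluorescence after 30 min; activity scaled between DMSO (0%) and medium-only (-100%), curves Hill-fitted.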
SNCA expr inhib = Primary qHTS assay for inhibitors of alpha-synuclein gene (SNCA) expression. HEK-293 SNCA-luciferase knock-in, luminescence, 24 h. Potency, µM (series often up to 57.2 µM), without a hit: at the top dose activity change, negative = inhibition, hits mostly inhibitors. 0.17% of 140,000 active. AID 1671194, 2021;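 note: potency is the fitted concentration of half-maximal effect; plate controls were DMSO cells for no effect and cell-free wells for full effect; nearly all actives have a fitted effect of over 45% in size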
KDM5B inh = Primary screen for KDM5B Histone Demethylases FDH-coupled qHTS; Lysine-specific demethylase 5B (Homo sapiens), Q9UGL1; KDM5B demethylase, FDH-coupled NADH fluorescence (FDH is formaldehyde dehydrogenase); Potency, µM (highest dose often 57.7 µM), usual class: inhibitors; 2.6% of 220,000 active; AID 1347165, 2019; note: potency is the fitted concentration of half-maximal effect; 0% is about no effect; nearly all actives have a fitted effect of over 70% in size
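Here, H3K4me3 peptide (12.5 µM in substrate mix) is demethylated by KDM5BΔAP, 200 nM final, after 10 min compound exposure. Formaldehyde product is coupled through FDH (0.25 U/mL in mix) to NADH fluorescence; 30-min ΔRFU feeds dose-response curves.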
IP6K1 inhibitor = Primary qHTS assay for small molecule inhibitors of Inositol hexaphosphate kinase 1 (IP6K1) | Inositol hexakisphosphate kinase 1 (Homo sapiens), Q92551 | IP6K1 kinase, ADP-Glo luminescence, 2 h; active compounds read low | activity change, % (series mostly up to about 58 µM) | 0.81% of 140,000 active | AID 1645851, 2021; in the data active = activity change below about -25%; note: % is set by controls: 0 for no effect and ±100 for the full control effect
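ADP-Glo luminescence measures ADP made by human IP6K1 during a 2 h RT reaction with ATP/IP6 (mix at 1.3 mM/130 uM); top library doses 57.5 and 19.1 uM final.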
Starred values were filed as active, the others as inactive; i = inactive; ? = inconclusive; nt = not tested or not shown; [ ] = another dose, or the depositor's remark. Hits are enriched below; roughly 3% of the tested compounds scored in any of these assays. Unless noted, calls come from the whole dose curve; as a rule, active = well fitted curve in the direction sought with a large enough effect; inconclusive = small, poorly fitted or top-dose-only effect, or another doubt; inactive = no such curve, though single readings can be large; an effect the other way counts as inactive or inconclusive.

SMILES	SNCA viab count	SNCA expr inhib	KDM5B inh	IP6K1 inhibitor
O=C(c1cccc2[nH]ccc12)N1CCC2(CC1)CN(c1ncccn1)CC2CO (stereo not drawn)	-8%	-7%	32µM*	11
Fc1cccc(Nc2ncc(-c3cncnc3)c3c2OCC3)c1	3%[87.6 µM]	12%[87.6 µM]	nt	-11
O=C(Nc1ccccc1)N1CCC(Oc2ccccc2-c2nc(-c3ccccc3)no2)C1 (stereo not drawn)	-29%	-23%	32µM*	-8
CCc1ccc(C(C(=O)NC2CCCCC2)N(C(=O)c2cnccn2)c2cccs2)cc1 (stereo not drawn)	nt	nt	i	nt
COCCN1CCCCCC(O)c2cc(C(=O)NC3CCC3)ccc21 (stereo not drawn)	5%	31%	32µM*	0
CCS(=O)(=O)c1oc(-c2ccc(F)cc2)nc1S(=O)(=O)c1ccc(Br)cc1	16µM*	?	?	-9
Cc1ccc(N2C(=O)N(CC(=O)NCc3ccccc3)c3ccccc3S2(=O)=O)c(C)c1	nt	nt	i	nt
O=C(Nc1ccc(F)cc1)c1ccc2c(c1)OCCN(C1CCC1)C2	-16%[87.6 µM]	57%[87.6 µM]	32µM*	-4
N#Cc1cccc(-c2cn3c(n2)N(C(=O)COc2ccccc2)CCC3)c1	4%	1%	28µM*	-3
COc1ccc(-c2cc3c(=O)n(CCNC(=O)Cc4ccc(C)cc4)ccn3n2)cc1	-17%	1%	20µM*	8
O=C(NC1CC1)c1cc(Br)cn2ccnc12	-4%[87.6 µM]	16%[87.6 µM]	40µM*	-2
CC(=O)c1cc2c(cc1NC(=O)Cn1c(Nc3cccc(F)c3)nc(C)cc1=O)OCO2	nt	nt	i	nt
COc1ccccc1NC(=O)Nc1c(NC2CCCCC2)c2ccccc2oc1=O	nt	nt	i	nt
COc1ccc(C(=O)Nc2ccc3oc(-c4cccc(Cl)c4)nc3c2)cc1	nt	nt	i	nt
Cc1cc(=O)n(CC(=O)Nc2ccc(Br)cc2F)c(N2CCc3ccccc3C2)n1	?	?	14µM*	5
COc1ccc(CN(Cc2ccco2)c2cnc(S(C)(=O)=O)nc2C(=O)Nc2ccc(C)c(C)c2)cc1	15%	-2%	i	24
Cc1ccn2c(C(=O)N3CCCn4nc(C(O)CO)cc4C3)nnc2n1 (stereo not drawn)	-4%	9%	32µM*	24
CN1CCN(c2ccc(-c3nccc4c(=O)cc(N(C)c5ccccc5)oc34)cn2)CC1	-29%[87.6 µM]	123%[87.6 µM]	?	-7
O=C(c1ccccc1)N1CCC2(CC1)C(=O)Nc1ccccc12	4%	-19%	i	-13
COc1ccc(OCC2(C)COc3ccc(C(=O)NCc4ccco4)cc3N2)cc1 (stereo not drawn)	-3%[87.6 µM]	-6%[87.6 µM]	18µM*	-6
Cn1ccc2c(C(=O)NCC3CCC(=O)N3)nc(-c3ccccc3)cc21 (stereo not drawn)	3%[87.6 µM]	?	i	10
Cc1cccc(CS(=O)Cc2cccc(C(F)(F)F)c2)c1 (stereo not drawn)	nt	nt	i	nt
O=C(NC1CCN(c2nc3ncccc3o2)CC1)c1ccccc1F	-22%	5%	?	-20
CCN1CCC(N2CCC(Oc3ccccc3-c3nc(-c4ccncc4)no3)C2)CC1 (stereo not drawn)	14µM*	?	i	-23
COc1ccccc1Nc1c2c(nc3ccc(NC(=O)c4cccc(OC)c4OC)cc13)CCCC2	16µM*	?	i	7
SMILES	SNCA viab count	SNCA expr inhib	KDM5B inh	IP6K1 inhibitor
CCCN(C)C(=O)CCc1ccnc(N2CCOCC2)c1	-10%	-2%	25µM*	-1
Cc1nn(-c2ccccc2)c2c1C(C)N(C1CCN(C(=O)NC3CCCC3)CC1)C2=O (stereo not drawn)	nt	nt	nt	7
N#Cc1ccc(C(=O)NCc2nnc3ccc(-c4ccc(F)cc4)nn23)cc1	?	12%	28µM*	45
Cc1ccccc1-c1[nH]nc2ncc(-c3ccccc3F)nc12	-14%[87.6 µM]	91%[87.6 µM]	35µM*	11
Cc1cc(F)ccc1Nc1ncncc1-c1nc(-c2ccccc2)no1	-9%	?	7.9µM*	-13
Cc1cc(CNC(=O)c2cc(-c3ccccc3C)cc3c2OCCN3C)no1	-6%[87.6 µM]	-5%[87.6 µM]	35µM*	-18
COc1ccc(CC2CCN(C(=O)c3c(C)noc3-c3ccc4c(c3)OCO4)CC2)cc1	14%	-16%	20µM*	-12
COc1ccc(-c2cc(N3CCC(NC(=O)COc4ccccc4C)CC3)n[nH]2)cc1	?	?	16µM*	18
O=C(c1ccn[nH]1)N1CC=C(c2cnc3cnc(-c4ccccc4)cn23)CC1	-3%[87.6 µM]	3%[87.6 µM]	?	-12
O=C(NC1COC1)c1ccc2c(c1)C1(CCN(CC3CC3)C1)CN2Cc1ccccc1 (stereo not drawn)	-2%[87.6 µM]	1%[87.6 µM]	35µM*	1
O=[S+]([O-])(c1cccs1)N1CCN(c2nc3ncccc3o2)CC1	19%	5%	i	-6
COc1ccc(OC)c([S+](=O)([O-])c2nnn3c2nc(N2CCC(F)CC2)c2ccccc23)c1	9%	-5%	50µM*	6
COc1ccc(CC(=O)NC(C)C(=O)N2CCN(c3ccccn3)CC2)cc1 (stereo not drawn)	-1%	-16%	32µM*	22
COc1ccc(-c2nc(-c3nnn4c3COC(c3ccccc3Cl)C4)no2)cc1 (stereo not drawn)	5%	-12%	i	3
CNc1nccnc1-c1ccccc1S(=O)(=O)NC(C)(C)C	-1%	-4%	28µM*	4
O=C(NCCCN1CCOCC1)c1ccc(-c2ccc(N3CCCCCC3)nc2)cc1	-17%	52%	25µM*	0
Cc1oc(-c2ccc(C(=O)NC3CCCC3)cc2)nc1CS(=O)(=O)c1ccccc1	nt	nt	i	nt
COc1nccnc1NC1CCN(S(=O)(=O)c2ccccc2)CC1	-3%	-9%	25µM*	2
OC[C@@H]1O[C@H](CNCc2cccc(Cl)c2)[C@H](N2CCN(c3ccc(F)cc3)CC2)[C@@H]1O	-10%	-18%	?	5
CCC(C)[C@H](NC(=O)C1CCC(CNC(=O)[C@@H]2CCCN2C(=O)OC(C)(C)C)CC1)C(=O)O (stereo partly drawn)	nt	nt	i	nt
C=CCNc1ccccc1C(=O)NC(C(=O)O)c1c(C)n[nH]c1C (stereo not drawn)	3%	-24%	28µM*	-5
COc1ccccc1CN1CCNc2cnc(Nc3ccccc3)cc2C1	-19%[87.6 µM]	-19%[87.6 µM]	?	-19
CCOC(=O)C1c2c(OC)ccc3c2C(=CC(C)(C)CO3)CN1Cc1ccc(NC(C)=O)cc1 (stereo not drawn)	nt	nt	nt	2
COc1cccc(CC(=O)NC2CCN(c3cc(-c4cccs4)[nH]n3)C2)c1 (stereo not drawn)	-5%	0%	28µM*	-9
Nc1nc(COC(=O)c2ccc(Cl)cc2)nc2ccccc12	nt	nt	i	nt
COC(=O)N(C)Cc1cccc(N2CCN(C(C)c3ccccc3)CC2)c1F (stereo not drawn)	nt	nt	nt	7
N#Cc1cccc(-c2cn3c(n2)N(C(=O)c2ccccc2)CCC3)c1	1%	83%	20µM*	-6
Cc1ccc(-c2cc3c(=O)n(CCNC(=O)c4cccc(Cl)c4)ccn3n2)cc1C	-4%	58%	i	-16

Screening results from PubChem.
